Integrin act MD = activators of alpha7 integrin expression for muscular dystrophy. alpha7betagal myoblasts, beta-gal FDG fluorescence, 48 h. Potency, µM (titrated, usually from 38.3 µM), inactives show at the top dose activation, hits mostly activators. 350,000 compounds, 0.064% hits; active means well fitted activation curve with a large enough effect; inconclusive means small, poorly fitted or top-dose-only effect; inactive means no such curve, though single readings can be large or run the other way;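 further: potency means the concentration at half of the fitted maximal effect; 100% = response of the positive control SU9516; nearly all actives have a fitted effect of over 60% in size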
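alpha7betagal+/- myoblasts (passage 13, 250/well) treated 48 h at 37C with compounds at 1:260 dilution of DMSO stock. Lysed, then beta-galactosidase activity read as FDG fluorescence (ex 480/em 540) after 30 min, with pre-read for autofluorescence.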
D3 ag = D3 dopamine receptor (human) agonism; P35462; max activation, %; D3R DiscoveRx beta-arrestin cells, luminescence, 90 min; 410,000 compounds, 0.58% hits; AID 652048; in the data active means max activation above about 30%; further: 0% is about no effect
Target sequence (P35462 whole entry, looked up): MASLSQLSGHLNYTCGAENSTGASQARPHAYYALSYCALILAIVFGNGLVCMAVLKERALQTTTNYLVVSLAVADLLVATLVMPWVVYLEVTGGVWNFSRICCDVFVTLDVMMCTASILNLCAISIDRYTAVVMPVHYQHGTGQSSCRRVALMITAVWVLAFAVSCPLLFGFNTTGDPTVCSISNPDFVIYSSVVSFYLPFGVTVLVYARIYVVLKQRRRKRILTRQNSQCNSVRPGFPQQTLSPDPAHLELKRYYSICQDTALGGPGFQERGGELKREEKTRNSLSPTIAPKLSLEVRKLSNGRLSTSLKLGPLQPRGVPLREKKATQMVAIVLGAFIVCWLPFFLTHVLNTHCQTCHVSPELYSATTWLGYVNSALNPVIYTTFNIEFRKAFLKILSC
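Agonist mode: compounds and dopamine controls were applied to plated cells for 90 min at 37 degrees C after an overnight attachment at 1500 cells/well. Luminescent read-out followed 30 - 60 minutes at room temperature with DiscoveRx detection reagent.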
D3 antag = blocks the human D3 dopamine receptor; P35462; D3R cells, DiscoveRx beta-arrestin luminescence, antagonist mode; hits give low values; max response, negative = inhibition, %; 360,000 compounds, 2.5% hits; AID 652054; in the data active means max response below about -50%; inconclusive means no clear call, values can overlap the other calls; further: on the % scale 0 is the no-effect control and ±100 the full control effect
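Cells expressing the human receptor were seeded at 1500 cells/well, incubated overnight at 37 degrees C in 5% CO2, then exposed to library compounds with dopamine controls for 90 minutes at 37 degrees C before luminescent detection.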
Active calls of the source: *; u = inconclusive; x = not tested or not shown. Compounds with a hit are over-represented: about 2.9% of the library has one in this group of screens.

SMILES | Integrin act MD | D3 ag | D3 antag
Cc1ccc(NC(=O)Cn2nc(C)c([N+](=O)[O-])c2C)cc1Cl | -15% | -14 | -55*
CC(C)(C)OC(=O)[C@H](Cc1ccccc1)NC(=O)c1[nH]cnc1C(=O)Nc1cccc(Cl)c1 | -40% | 0 | -54*
O=C(COC(=O)C1CCN(S(=O)(=O)c2cccs2)CC1)NCc1ccc(F)cc1 | -12% | -8 | -20
COc1ccc(CNS(=O)(=O)c2cc(OCC(N)=O)c(C)cc2Cl)cc1 | 18% | 0 | -2
O=C(Cn1cc([N+](=O)[O-])cn1)NCc1cc2ccccc2[nH]1 | -9% | -3 | -16
O=C(Nc1nnc(SCc2ccc(F)cc2)s1)c1cnccn1 | 23% | 8 | 1
COc1ccc(-c2cn3c(n2)sc2cc(C(=O)Nc4cccc(SC)c4)ccc23)cc1 | x | 77* | x
CCc1nc2ccc(C(=O)Nc3ccc(OC)c(OC)c3)cn2c1N(CC)Cc1ccc(OC)c(OC)c1 | x | 15 | 33
COc1ccccc1-c1noc(CCCC(=O)Nc2cccc(C(F)(F)F)c2)n1 | x | -21 | x
Cc1sc2c(c1C)c(=O)n(CCc1ccccc1)c(=O)n2Cc1cccc(F)c1 | x | -10 | x
COc1cc2c(cc1OC)CN(Cc1nc3ccsc3c(=O)[nH]1)CC2 | 13% | -1 | 2
CN(C)S(=O)(=O)c1ccc(C(=O)Nc2nnc(SCc3cccc4ccccc34)s2)cc1 | 27% | 5 | 8
CCCCN1CCNC[C@H]1Cc1ccc(O)cc1 | 15% | -10 | -92*
O=C(COC(=O)CCCOc1ccccc1)NNC(=O)c1ccc([N+](=O)[O-])cc1 | -4% | 5 | -10
O=C(COc1ccc(Br)cc1Br)NN1C(=O)c2ccccc2C1=O | 17% | -9 | -17
O=C(NCc1ccccc1)C1c2ccccc2OCC(=O)N1Cc1cccnc1 (centres undefined) | x | -5 | -61*
Cc1c(C(=O)NNC(=O)c2ccncc2)oc2ccc(Br)cc12 | 5% | -4 | 0
Cc1ccc2oc(=O)c3cc(C(=O)NCCCN4CCc5ccccc5C4)sc3c2c1 | -15% | -13 | -55*
Cc1cc(C)cc(N2CCCC2=O)c1 | 20% | -9 | 17
COC(=O)c1cc2sc(C)cc2n1Cc1cccc(OC)c1 | x | 6 | x
CCOc1ccccc1N(CC(=O)N/N=C(\C)c1cccc(Br)c1)S(C)(=O)=O | 29% | 4 | 3
CSc1ccccc1NS(=O)(=O)c1ccc2c(c1)OCCO2 | -6% | 0 | -85*
O=Nc1c(O)n(Cc2ccc(Cl)cc2)c2ccccc12 | -12% | 2 | 3
COCCNCCCOc1ccc(C)cc1Br | -30% | -1 | -51*
COc1cc(SC)ccc1C(=O)NCCOc1c(C)cc(C)cc1C | -7% | -3 | -83*
SMILES | Integrin act MD | D3 ag | D3 antag
CC(C)Oc1cccc(NC(=O)C2(C)CCN2C(C)C)c1 (centres undefined) | x | 0 | 1
C#CCOCCOCCOCCNc1nc(N2CCN(C(=O)[C@H]([C@@H](C)CC)n3cc(CCCN=C(N)N)nn3)CC2)nc(N2CCN(C(=O)[C@H](CCCCN)n3cc(CCC(=O)O)nn3)CC2)n1 | 17% | 48* | 17
c1ccc2c(c1)CCN(c1nc3ccccc3n3cnnc13)C2 | -13% | 4 | 9
Clc1ccc(CNc2ncccn2)cc1 | u | 7 | 8
CC(C)CCn1nnnc1C(c1ccccc1)N1CCN(C)CC1 (centres undefined) | 5% | 2 | -15
COC(=O)[C@]1(C)N[C@H](CN(C)C(=O)Nc2ccc(C)cc2)[C@@H]2C(=O)N(Cc3ccccc3)C(=O)[C@@H]21 | 2% | -20 | 40
CC(NC(=O)C1CC1)C(c1cccs1)N1CCN(c2ccccc2)CC1 (centres undefined) | -5% | -5 | -5
Cc1ccc2occ(CC(=O)Nc3c(C)cccc3C)c2c1 | x | 0 | x
OC(COCC1COc2ccccc2O1)CN1CCN(c2ccccc2)CC1 (centres undefined) | -8% | 33* | -7
Cc1cccc(NC(=S)NCC23C=CC(O2)C2C(=O)N(c4ccc(Cl)cc4)C(=O)C23)c1 (centres undefined) | 7% | 0 | -18
N/C(=N\OC(=O)COc1cc(Cl)c(Cl)cc1Cl)c1ccncc1 | 11µM* | -9 | -10
O=C(CN1CCN(c2ccccc2)CC1)Nc1cccc(C(F)(F)F)c1 | 16% | -23 | -50*
CC(=O)c1cccc(OCc2cc(C(=O)N(C)C(C)c3ccccn3)no2)c1 (centres undefined) | -41% | 1 | -6
CC(C)COCc1ccc(O)c2ncccc12 | -64% | -15 | u
O=C(CCN1C(=O)/C(=C/c2cccs2)SC1=S)Nc1ccccc1O | 2% | -1 | 10

Source: PubChem BioAssay
